Consider 10 compounds from PubChem BioAssay (NCI).

About 79,000 compounds went through this panel and 15% of them were active in at least one assay; those are over-represented in the sample as a whole. Values without a mark were called inactive. Active and inactive are the calls of the source. Cut-off read from the data, not from the text of the source: active = growth inhibition above about 70%; inactive = the rest.

Assay [1] can be described thus: NCI Yeast Anticancer Drug Screen. Data for the rad50 strain (AID 155).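 Note: 0% = growth of vehicle-only cultures of the same strain.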 Conditions: S. cerevisiae rad50 strain growth inhibition, stronger effect = higher value. In a few lines:
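Growth of the mutant yeast was measured after compound exposure and referenced to vehicle-treated cultures.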

Assay [2] is described as follows: NCI Yeast Anticancer Drug Screen. Data for the mec2-1 strain (AID 157). Conditions: S. cerevisiae mec2-1 strain, stronger effect = higher value. In short, it runs like this:
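Mutant yeast (mec2-1) grown with compound; growth inhibition relative to vehicle control reported.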

A short description of assay [3]: NCI Yeast Anticancer Drug Screen. Data for the sgs1 mgt1 strain (AID 161).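 Note: 0% = growth of cultures given vehicle only.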 Particulars: S. cerevisiae sgs1 mgt1 strain, stronger effect = higher value. In short, it runs like this:
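Compounds are added to genetically altered yeast, and growth is compared with cultures given vehicle alone to give percent inhibition.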

A short description of assay [4]: NCI Yeast Anticancer Drug Screen. Data for the cln2 rad14 strain (AID 165).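 Note: 0% = growth equal to vehicle treated cultures.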 Conditions: S. cerevisiae cln2 rad14 strain, stronger effect = higher value. In a few lines: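 Readout is yeast growth inhibition versus vehicle-treated controls, using a strain with cln2 and rad14 alterations exposed to compound.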
A short description of assay [5]: NCI Yeast Anticancer Drug Screen. Data for the bub3 strain (AID 167). Conditions: S. cerevisiae bub3 mutant strain, stronger effect = higher value. In short, it runs like this:
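Whole-cell yeast assay. The mutant strain was incubated with compounds, and growth inhibition was determined by comparison with vehicle-treated cells.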

Assay [6] in a line: NCI Yeast Anticancer Drug Screen. Data for the mlh1 rad18 strain (AID 175). Conditions: S. cerevisiae mlh1 rad18 strain growth inhibition, stronger effect = higher value. In short, it runs like this: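 Genetically defined yeast (DNA repair-deficient) exposed to compounds; growth inhibition determined relative to vehicle.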
[7] abbreviates: at 5.0 µM (retest, dose inferred, filed as 0.5).
Where [8] appears, read: at 50.0 µM (retest, dose inferred, filed as 5.0).

As for `NC1CCCCC1N.O=S(=O)([O-])CCCN1CCOCC1.O=S(=O)([O-])CCCN1CCOCC1.[Pt+4]`, the growth inhibition in assay [1] (setting [7]) is -12%; in assay [1] (setting [8]) it was 89% (active); in assay [1] (at 50.0 µM), 99% (active); in assay [2] (setting [7]), -6%; in assay [2] (setting [8]), 73% (active); in assay [2] (at 50.0 µM), 98.9% (active). Further, the growth inhibition in assay [3] (setting [7]) was 0%; in assay [3] (setting [8]), 87% (active); in assay [3] (at 50.0 µM) it was 99% (active); in assay [4] (setting [7]) it was -14%; in assay [4] (setting [8]), 58%; in assay [4] (at 50.0 µM) it was 99% (active). The growth inhibition was 10% in assay [5] (setting [7]); 92% (active) in assay [5] (setting [8]); 98.6% (active) in assay [5] (at 50.0 µM); 20% in assay [6] (setting [7]); 98% (active) in assay [6] (setting [8]); 99.2% (active) in assay [6] (at 50.0 µM).

As for `CC(CN(C)C)C(=O)/C=C/c1c(Cl)cccc1Cl` (stereo not given), the growth inhibition in assay [1] (setting [7]) was 2%; in assay [1] (setting [8]), 88% (active); in assay [1] (at 50.0 µM), 86.7% (active); in assay [2] (setting [7]), 8%; in assay [2] (setting [8]), 96% (active); in assay [2] (at 50.0 µM), 46.4%. The growth inhibition in assay [3] (setting [7]) was 11%; in assay [3] (setting [8]), 94% (active); in assay [3] (at 50.0 µM), 90.2% (active); in assay [4] (setting [7]), 2%; in assay [4] (setting [8]), 44%; in assay [4] (at 50.0 µM), 29.4%. Also, the growth inhibition in assay [5] (setting [7]) is -1%; in assay [5] (setting [8]), 92% (active); in assay [5] (at 50.0 µM) it was 74.9% (active); in assay [6] (setting [7]) it was 3%; in assay [6] (setting [8]), 97% (active); in assay [6] (at 50.0 µM), 96.5% (active).

Consider `NC(=Nc1ccccc1)SCc1ccc([N+](=O)[O-])cc1`, for which the growth inhibition is 47% in assay [1] (setting [7]); 67% in assay [1] (setting [8]); 30.2% in assay [1] (at 50.0 µM); 51% in assay [2] (setting [7]); 78% (active) in assay [2] (setting [8]); 43% in assay [2] (at 50.0 µM). Further, the growth inhibition was 13% in assay [3] (setting [7]); 71% (active) in assay [3] (setting [8]); 57.2% in assay [3] (at 50.0 µM); 52% in assay [4] (setting [7]); 76% (active) in assay [4] (setting [8]); 16.8% in assay [4] (at 50.0 µM). Besides, the growth inhibition in assay [5] (setting [7]) is 29%; in assay [5] (setting [8]) it was 76% (active); in assay [5] (at 50.0 µM), 70.5% (active); in assay [6] (setting [7]), 43%; in assay [6] (setting [8]), 70% (active); in assay [6] (at 50.0 µM), 19.4%.

`CC(CN(C)C)C(/C=C/c1ccc(F)cc1)=N\Nc1ccccc1` (stereo not given): the growth inhibition in assay [1] (setting [7]) is -8%; in assay [1] (setting [8]), 51%; in assay [1] (at 50.0 µM) it was 30.1%; in assay [2] (setting [7]), -11%; in assay [2] (setting [8]), 1%; in assay [2] (at 50.0 µM) it was 12.6%. Also, the growth inhibition in assay [3] (setting [7]) was -15%; in assay [3] (setting [8]) it was 13%; in assay [3] (at 50.0 µM), 42.6%; in assay [4] (setting [7]) it was 5%; in assay [4] (setting [8]), 46%; in assay [4] (at 50.0 µM), 3.65%. In addition, the growth inhibition in assay [5] (setting [7]) is -1%; in assay [5] (setting [8]), 39%; in assay [5] (at 50.0 µM), 15.9%; in assay [6] (setting [7]), 0%; in assay [6] (setting [8]), 29%; in assay [6] (at 50.0 µM) it was 75.7% (active).

Turning to `NC(=S)C(=S)N/C=C/c1nc2ccccc2[nH]c1=O`, the growth inhibition in assay [1] (setting [7]) is -19%; in assay [1] (setting [8]), 98% (active); in assay [1] (at 50.0 µM) it was 89.8% (active); in assay [2] (setting [7]) it was -25%; in assay [2] (setting [8]) it was 99% (active); in assay [2] (at 50.0 µM) it was 92.7% (active). The growth inhibition was -13% in assay [3] (setting [7]); 97% (active) in assay [3] (setting [8]); 91.7% (active) in assay [3] (at 50.0 µM); -11% in assay [4] (setting [7]); 98% (active) in assay [4] (setting [8]); 89.3% (active) in assay [4] (at 50.0 µM). Moreover, the growth inhibition in assay [5] (setting [7]) is -7%; in assay [5] (setting [8]) it was 99% (active); in assay [5] (at 50.0 µM) it was 90.7% (active); in assay [6] (setting [7]), -6%; in assay [6] (setting [8]) it was 98% (active); in assay [6] (at 50.0 µM) it was 89.4% (active).

Turning to `C(=Nc1ccccc1)c1cn(Cc2ccccc2)c2ccccc12`, the growth inhibition in assay [1] (setting [7]) is 90% (active); in assay [1] (setting [8]), 95% (active); in assay [1] (at 50.0 µM), 83.1% (active); in assay [2] (setting [7]), 99% (active); in assay [2] (setting [8]), 99% (active); in assay [2] (at 50.0 µM) it was -10.2%. In addition, the growth inhibition in assay [3] (setting [7]) was 99% (active); in assay [3] (setting [8]) it was 99% (active); in assay [3] (at 50.0 µM), 64.7%; in assay [4] (setting [7]) it was 100% (active); in assay [4] (setting [8]) it was 99% (active); in assay [4] (at 50.0 µM), -12.6%. The growth inhibition in assay [5] (setting [7]) was 99% (active); in assay [5] (setting [8]) it was 99% (active); in assay [5] (at 50.0 µM) it was 11.6%; in assay [6] (setting [7]), 99% (active); in assay [6] (setting [8]) it was 97% (active); in assay [6] (at 50.0 µM) it was 36.9%.

Consider `CCN(C(C)=O)c1ccc2c(c1)Cc1ccccc1-2`, for which the growth inhibition is 3% in assay [1] (setting [7]); 96% (active) in assay [1] (setting [8]); 97.2% (active) in assay [1] (at 50.0 µM); -3% in assay [2] (setting [7]); 97% (active) in assay [2] (setting [8]); 95.2% (active) in assay [2] (at 50.0 µM). Further, the growth inhibition is 5% in assay [3] (setting [7]); 97% (active) in assay [3] (setting [8]); 96.8% (active) in assay [3] (at 50.0 µM); -2% in assay [4] (setting [7]); 96% (active) in assay [4] (setting [8]); 94.8% (active) in assay [4] (at 50.0 µM). The growth inhibition in assay [5] (setting [7]) is 11%; in assay [5] (setting [8]) it was 96% (active); in assay [5] (at 50.0 µM), 97.4% (active); in assay [6] (setting [7]) it was -10%; in assay [6] (setting [8]), 97% (active); in assay [6] (at 50.0 µM) it was 96.8% (active).

With `COc1ccc(CC2c3cc4c(cc3CCN2C)OCO4)c(C=O)c1OC` (stereo not given), the growth inhibition in assay [1] (setting [7]) was -2%; in assay [1] (setting [8]), -4%; in assay [1] (at 50.0 µM) it was 82% (active); in assay [2] (setting [7]), -1%; in assay [2] (setting [8]) it was -1%; in assay [2] (at 50.0 µM) it was 86.7% (active). Besides, the growth inhibition in assay [3] (setting [7]) is -1%; in assay [3] (setting [8]), -3%; in assay [3] (at 50.0 µM) it was 83.3% (active); in assay [4] (setting [7]), -4%; in assay [4] (setting [8]), -11%; in assay [4] (at 50.0 µM) it was 84.7% (active). Further, the growth inhibition in assay [5] (setting [7]) was -2%; in assay [5] (setting [8]), 1%; in assay [5] (at 50.0 µM), 57.3%; in assay [6] (setting [7]) it was -2%; in assay [6] (setting [8]) it was -4%; in assay [6] (at 50.0 µM) it was -38.8%.

Turning to `O=C(Nc1ccccc1)OCCN=C1c2ccccc2CCc2ccccc21`, the growth inhibition is 4% in assay [1] (setting [7]); 95% (active) in assay [1] (setting [8]); 66.1% in assay [1] (at 50.0 µM); -35% in assay [2] (setting [7]); 96% (active) in assay [2] (setting [8]); 76.2% (active) in assay [2] (at 50.0 µM). For the same compound, the growth inhibition is -27% in assay [3] (setting [7]); 95% (active) in assay [3] (setting [8]); 81.7% (active) in assay [3] (at 50.0 µM); -30% in assay [4] (setting [7]); 94% (active) in assay [4] (setting [8]); 84% (active) in assay [4] (at 50.0 µM). The growth inhibition was -30% in assay [5] (setting [7]); 96% (active) in assay [5] (setting [8]); 83.9% (active) in assay [5] (at 50.0 µM); -22% in assay [6] (setting [7]); 95% (active) in assay [6] (setting [8]); 88.8% (active) in assay [6] (at 50.0 µM).

Turning to `O=C(/C=C/c1ccccc1)CCN1CCOCC1`, the growth inhibition in assay [1] (setting [7]) was 21%; in assay [1] (setting [8]) it was 99% (active); in assay [1] (at 50.0 µM) it was 91.3% (active); in assay [2] (setting [7]), 26%; in assay [2] (setting [8]) it was 99% (active); in assay [2] (at 50.0 µM) it was 85.3% (active). The growth inhibition in assay [3] (setting [7]) was 22%; in assay [3] (setting [8]), 100% (active); in assay [3] (at 50.0 µM) it was 86.5% (active); in assay [4] (setting [7]), 0%; in assay [4] (setting [8]) it was 84% (active); in assay [4] (at 50.0 µM), 88.7% (active). Besides, the growth inhibition in assay [5] (setting [7]) is 35%; in assay [5] (setting [8]), 100% (active); in assay [5] (at 50.0 µM) it was 88.8% (active); in assay [6] (setting [7]), 32%; in assay [6] (setting [8]), 99% (active); in assay [6] (at 50.0 µM) it was 84.7% (active).
